Assay [1] is described as follows: qHTS assay to identify small molecule antagonists of the androgen receptor (AR) signaling pathway using the MDA cell line in the presence of 0.5 nM R1881 - cell viability counter screen (AID 1259242). Also: nearly all actives have a fitted effect of over 45% in size. Also: potency is read from the fitted curve at half-maximal effect. Summed up: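 Live-cell protease fluorescence, CellTiter-Fluor, 30 min at 37C. Cells: MDA-kb2, 3,000/well, preincubated 5 hr. Compounds plus 0.5 nM R1881 final, 16 hr, 37C, 0% CO2.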
(Quantitative high-throughput screening tests each substance at several concentrations.)

Assay [2] has as its target Estrogen receptor (Homo sapiens) (UniProt P03372). In words: qHTS assay to identify small molecule antagonists of the estrogen receptor alpha (ER-alpha) signaling pathway using the BG1 cell line in the presence of 0.1 nM 17-beta-estradiol (AID 1259244). Also: nearly all actives have a fitted effect of over 50% in size. Also: potency is read from the fitted curve at half-maximal effect. Summed up: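 Luminescence after ONE-Glo (30 min, room temperature) measured ERE-luciferase activity in VM7Luc4E2 cells treated 22 h with compound and 0.1 nM final 17beta-estradiol as stimulator.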

Assay [3] is described as follows: qHTS assay to identify small molecule HDAC inhibitors (AID 1259364).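 Also: wild-type HCT-116 cells with endogenous class I/II HDAC activity; top concentration of the series differs between compounds; nearly all actives have a fitted effect of over 45% in size.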 Summed up:
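HCT-116 (wild type), 1,500 cells/well, overnight; compound 2 hr 37C 5% CO2; HDAC-Glo I/II reagent 30 min RT; luminescence readout.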

Assay [4] in a line: qHTS assay to identify small molecule HDAC inhibitors - cell viability counter screen (AID 1259365). Also: series mostly up to about 92 µM; nearly all actives have a fitted effect of over 50% in size. In outline:
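Measured quantity is CellTiter-Glo luminescence from wild-type HCT-116 cells after compound incubation of 2hr at 37C, 5% CO2; reagent developed 30min at room temperature.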

A short description of assay [5]: qHTS assay to identify small molecule agonists of the sonic hedgehog signaling (Shh) pathway - cell viability counter screen (AID 1259366). Also: nearly all actives have a fitted effect of over 50% in size. Also: potency is read from the fitted curve at half-maximal effect. Summed up:
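In quantitative high-throughput format, 3T3 Gli1-Luc cells were exposed to compounds for 24hr and multiplexed for viability using CellTiter-Fluor, incubated 1hr at 37C before the fluorescence read.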

The nature of assay [6]: qHTS assay to identify small molecule antagonists of the sonic hedgehog signaling (Shh) pathway - cell viability counter screen (AID 1259367). Also: nearly all actives have a fitted effect of over 55% in size. Also: potency is read from the fitted curve at half-maximal effect. In outline: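 Cytotoxicity was assessed in parallel with Shh reporter activity by measuring live-cell protease fluorescence (CellTiter-Fluor) in NIH/3T3 cells stably carrying Gli1-Luc, treated with compound under conditioned medium stimulation for 23 hr plus 1 hr reagent incubation.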

Assay [7] can be described thus: qHTS assay to identify small molecule agonists of the sonic hedgehog signaling (Shh) pathway (AID 1259368; calls by dose curve;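 also: NIH/3T3-derived 3T3Gli1-Luc cells carrying a stable Gli1-driven firefly luciferase reporter; series mostly up to about 92 µM; nearly all actives have a fitted effect of over 15% in size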). Summed up: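 Read-out: firefly luciferase luminescence from a Gli1 response element reporter stably integrated in NIH/3T3-derived 3T3Gli1-Luc cells, measured 30 min at room temperature after reagent addition. Compound exposure lasted 24 hr at 37 C, 5% CO2.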

Assay [8] in a line: qHTS assay to identify small molecule antagonists of the sonic hedgehog signaling (Shh) pathway (AID 1259369; calls by dose curve; also: nearly all actives have a fitted effect of over 45% in size). Summed up:
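Luminescence readout: firefly Luc under Gli1 response element in 3T3Gli1-Luc cells (NIH/3T3 clone). Antagonist mode, stimulation by conditioned medium; compound exposure 24hr at 37 C, 5% CO2.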

Assay [9] can be described thus: qHTS assay to identify small molecule agonists of the androgen receptor (AR) signaling pathway in the presence of an antagonist - cell viability counter screen (AID 1259379). Also: nearly all actives have a fitted effect of over 25% in size. Also: potency is read from the fitted curve at half-maximal effect. In outline: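 Viability counter screen: CellTiter-Fluor fluorescence, measured in the same wells as the luciferase read-out. MDA-kb2 cells, 3,000/well, with nilutamide at 3.0uM final and compounds at 15 concentrations, 16 hr at 37C, 0% CO2.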

Assay [10] is described as follows: qHTS assay to identify small molecule agonists of the estrogen receptor beta (ER-beta) signaling pathway - cell viability counter screen (AID 1259380). Also: nearly all actives have a fitted effect of over 30% in size. Also: potency is read from the fitted curve at half-maximal effect. Summed up:
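Luminescence read-out (CellTiter-Glo, 30 min, room temp) taken in the same wells as the beta-lactamase reporter assay; ER-beta-UAS-bla HEK293T cells exposed to DMSO-dissolved compounds for 16 hr at 37C in 2% charcoal-stripped FBS medium.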

Assay [11] in a line: qHTS assay to identify small molecule antagonists of the estrogen receptor beta (ER-beta) signaling pathway - cell viability counter screen (AID 1259382). Also: nearly all actives have a fitted effect of over 55% in size. Also: potency is read from the fitted curve at half-maximal effect. In outline:
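Luminescent ATP read-out (CellTiter-Glo, 30 min, RT) taken in the same wells as the bla reporter assay. HEK293T ER-beta-UAS-bla cells in 2% charcoal-stripped FBS were exposed to compounds with 1nM E2 for 16 hr at 37C.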

Assay [12] deals with Estrogen receptor (Homo sapiens) (UniProt P03372). In words: qHTS assay to identify small molecule agonists of the estrogen receptor alpha (ER-alpha) signaling pathway in the presence of an antagonist (AID 1259383; calls by dose curve; also: top concentration of the series differs between compounds; nearly all actives have a fitted effect of over 15% in size). Summed up: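 Luciferase luminescence (ONE-Glo, 30min at room temperature) measured in VM7Luc4E2 cells after 22hr compound exposure at 15 concentrations, with 10.0nM ICI-182,780 final present; cells express endogenous ER-alpha and carry four EREs upstream of luciferase.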

A short description of assay [13]: qHTS assay to identify small molecule agonists or antagonists of the thyroid stimulating hormone receptor (TSHR) signaling pathway - wild type cell line counter screen (AID 1259384; calls by dose curve). In outline: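 Wild-type HEK293 cells were plated 18 h at 37 C/5% CO2, pin-dosed with compound plus Ro20-1724 medium, held 30 min at room temperature, then given cAMP-d2 and anti-cAMP-cryptate; fluorescence was read after 1 h. Fifteen concentrations, triplicate.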

The target in assay [14] is Thyrotropin receptor (Homo sapiens) (UniProt P16473). In words: qHTS assay to identify small molecule antagonists of the thyroid stimulating hormone receptor (TSHR) signaling pathway (AID 1259385; calls by dose curve; also: nearly all actives have a fitted effect of over 20% in size; also: potency is read from the fitted curve at half-maximal effect). Summed up: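 TSHR-HEK293 cells were plated and held 18 h at 37C/5% CO2, then given compound plus Ro20-1724 and stimulated with TSH at 1.5 ng/mL final. After 30 min at room temperature, cAMP was detected with cAMP-d2/anti-cAMP-cryptate (1 h) by fluorescence.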

Assay [15] is described as follows: qHTS assay to identify small molecule agonists of the estrogen receptor alpha (ER-alpha) signaling pathway in the presence of an antagonist - cell viability counter screen (AID 1259386).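 Also: cells exposed to compounds for 22 h at 37 °C before the viability read; nearly all actives have a fitted effect of over 30% in size.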 Also: potency is read from the fitted curve at half-maximal effect. In outline:
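Read-out: CellTiter-Fluor fluorescence after 1hr reagent incubation, measured in the same wells as the luciferase readout. VM7Luc4E2 cells were exposed to 15 compound concentrations with 10.0nM ICI-182,780 for 22hr at 37C.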

For assay [16], the target named is Estrogen receptor beta (Homo sapiens) (UniProt Q92731). In words: qHTS assay to identify small molecule agonists of the estrogen receptor beta (ER-beta) signaling pathway (AID 1259377; active = well fitted activation curve with a large enough effect in the signal ratio in the repeat runs, not every such curve was filed as active; the % refers to the signal ratio). In outline:
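Reporter cells (HEK293T, ER-beta-UAS-bla) receive compounds or DMSO after a 6 hr pre-incubation. They then incubate 16 hr at 37C/5% CO2, and fluorescence from LiveBLAzer B/G substrate is measured after 2 hours at room temperature.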

For assay [17] the target is unchanged. In words: qHTS assay to identify small molecule antagonists of the estrogen receptor beta (ER-beta) signaling pathway (AID 1259378; active = well fitted inhibition curve with a large enough effect in the signal ratio in the repeat runs, not every such curve was filed as active; the % refers to the signal ratio). Summed up:
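ER-beta-UAS-bla HEK293T (GripTite) cells in 2% charcoal-stripped FBS medium were preincubated 6 hr at 37C, dosed with compound, then stimulated with 1 nM E2 (final) for 16 hr; beta-lactamase reporter read by B/G FRET fluorescence after 2 hr substrate loading.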

Assay [18] in a line: qHTS assay to identify small molecule phospholipidosis (PLD) inducers (AID 1259344; active = well fitted curve in the direction sought with a large enough effect; an effect the other way counts as inactive or inconclusive). Summed up: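 Cells (HepG2, 900 per well) attach for 4 h, receive LipidTOX Red and compound together, incubate 24 h at 37 C, are fixed 30 min with paraformaldehyde/Hoechst, then imaged at one site per well.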

Where “and” joins values, the source holds several entries; their conditions need not be identical. Identical values can stand only once. Inconclusive results are not listed. Calls of active or inactive are those of the source. Unless noted, calls follow the shape of the dose curve; as a rule, active = well fitted curve in the direction sought with a large enough effect in the repeat runs; inconclusive = weak or mixed curves; inactive = no such curve, though single readings can be large; an effect the other way counts as inactive or inconclusive.

Estrogen receptor (Homo sapiens), sequence (P03372 whole entry, looked up): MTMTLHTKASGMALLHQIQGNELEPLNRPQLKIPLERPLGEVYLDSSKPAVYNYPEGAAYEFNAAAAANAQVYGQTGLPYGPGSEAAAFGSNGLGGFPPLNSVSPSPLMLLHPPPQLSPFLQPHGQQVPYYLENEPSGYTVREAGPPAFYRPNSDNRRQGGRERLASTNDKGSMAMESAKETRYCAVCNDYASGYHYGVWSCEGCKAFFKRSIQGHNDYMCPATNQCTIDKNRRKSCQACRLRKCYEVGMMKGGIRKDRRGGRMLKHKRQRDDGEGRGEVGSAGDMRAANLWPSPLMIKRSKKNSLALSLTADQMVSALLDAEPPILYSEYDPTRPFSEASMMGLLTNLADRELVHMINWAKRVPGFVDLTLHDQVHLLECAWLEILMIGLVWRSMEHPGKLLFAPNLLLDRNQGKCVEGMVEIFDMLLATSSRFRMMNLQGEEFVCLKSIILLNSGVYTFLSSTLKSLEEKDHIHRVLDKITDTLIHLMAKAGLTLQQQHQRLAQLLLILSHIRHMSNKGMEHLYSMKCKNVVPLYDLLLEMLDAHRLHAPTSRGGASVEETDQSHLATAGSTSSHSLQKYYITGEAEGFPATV
Thyrotropin receptor (Homo sapiens), sequence (P16473 whole entry, looked up): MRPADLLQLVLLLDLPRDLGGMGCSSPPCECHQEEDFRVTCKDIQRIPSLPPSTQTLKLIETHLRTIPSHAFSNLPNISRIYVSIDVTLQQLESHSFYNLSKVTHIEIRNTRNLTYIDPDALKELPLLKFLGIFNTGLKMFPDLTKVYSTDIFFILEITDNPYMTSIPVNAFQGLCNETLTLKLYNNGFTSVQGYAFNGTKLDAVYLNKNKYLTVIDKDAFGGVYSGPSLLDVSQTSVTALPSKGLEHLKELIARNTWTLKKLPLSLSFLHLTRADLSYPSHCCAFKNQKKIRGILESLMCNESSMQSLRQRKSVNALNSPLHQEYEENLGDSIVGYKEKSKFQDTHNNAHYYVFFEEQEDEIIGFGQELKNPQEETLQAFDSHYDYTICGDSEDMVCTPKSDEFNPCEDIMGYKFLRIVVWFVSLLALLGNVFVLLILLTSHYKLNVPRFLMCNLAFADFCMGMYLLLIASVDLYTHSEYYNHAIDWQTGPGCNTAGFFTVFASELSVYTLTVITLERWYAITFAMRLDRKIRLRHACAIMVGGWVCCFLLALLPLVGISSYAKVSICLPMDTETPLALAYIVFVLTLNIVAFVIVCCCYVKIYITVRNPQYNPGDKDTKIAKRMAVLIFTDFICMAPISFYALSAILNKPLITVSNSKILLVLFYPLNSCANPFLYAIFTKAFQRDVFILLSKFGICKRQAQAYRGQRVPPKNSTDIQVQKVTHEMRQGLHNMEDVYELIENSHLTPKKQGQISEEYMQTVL
Estrogen receptor beta (Homo sapiens), sequence (Q92731 whole entry, looked up): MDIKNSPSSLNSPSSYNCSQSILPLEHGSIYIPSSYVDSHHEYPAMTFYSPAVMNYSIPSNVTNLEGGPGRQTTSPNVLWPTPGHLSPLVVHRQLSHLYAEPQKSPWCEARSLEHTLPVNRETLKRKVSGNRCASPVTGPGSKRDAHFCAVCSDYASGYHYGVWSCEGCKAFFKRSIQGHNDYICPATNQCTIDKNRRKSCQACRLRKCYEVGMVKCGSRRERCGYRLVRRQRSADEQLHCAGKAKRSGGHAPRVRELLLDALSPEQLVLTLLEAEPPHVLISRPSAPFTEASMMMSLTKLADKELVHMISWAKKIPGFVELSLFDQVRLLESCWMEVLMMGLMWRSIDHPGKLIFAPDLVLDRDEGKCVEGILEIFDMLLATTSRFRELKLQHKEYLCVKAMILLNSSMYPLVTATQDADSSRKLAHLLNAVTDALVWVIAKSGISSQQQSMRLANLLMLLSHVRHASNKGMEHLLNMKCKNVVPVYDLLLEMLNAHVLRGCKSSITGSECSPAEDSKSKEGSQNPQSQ

For `Cc1ncc([N+](=O)[O-])n1C`, the Potency entry in assay [1], in [2], in assay [3], in assay [4], in assay [5] and in assay [6] was “inactive” throughout. In addition, the Potency entry in assay [8], in [9], in assay [10], in assay [11], in [12] and in assay [13] was “inactive” in each case. Further, the Potency result in assay [14] and in [15] was “inactive” each time. Further, the compound was called inactive in assay [7].

Turning to `C=C(C)C(=O)OCC(C)O` (configuration not stated), the Potency entry in [1], in [2], in assay [3], in assay [4], in assay [5] and in assay [6] was “inactive” throughout. Moreover, the Potency result in [8], in [16], in assay [17], in assay [9], in [10] and in [11] was “inactive” each time. Further, the Potency entry in assay [12], in assay [13], in assay [14] and in [15] was “inactive” throughout. In addition, in [7], the compound was classed as inactive.

Consider `COc1ccc2cc(S(=O)(=O)N[C@H](CC(=O)N[C@H](Cc3ccc(CN4[C@H](C)CCC[C@@H]4C)cc3)C(=O)N(C)C(C)C)c3ccc4c(c3)OCO4)ccc2c1`, for which the Potency in assay [1] was 46 µM (active); in [2], 51.6 µM (active); in assay [5], 25.8 µM (active); in assay [6] it was 29 µM (active); in assay [9], 51.6 µM (active); in assay [10], 18.3 µM (active). Moreover, the Potency in assay [11] is 29 µM (active); in assay [14], 57.9 µM (active); in [15], 36.5 µM (active). The Potency result in [3], in [4], in [8], in assay [12] and in [13] was “inactive” in each case. Further, the call in [7] was inactive.

In the case of `Cc1ncc([N+](=O)[O-])n1CCO`, the Potency entry in [1], in assay [2], in [18], in assay [3], in assay [5] and in [6] was “inactive” throughout. The Potency entry in assay [8], in [9], in assay [10], in assay [11], in assay [12] and in assay [13] was “inactive” in each case. Further, the Potency result in assay [14] and in assay [15] was “inactive” throughout. In addition, the result in assay [7] was inactive.

With `CNNCc1ccc(C(=O)NC(C)C)cc1`, the Potency entry in assay [1], in [18], in assay [3], in [4], in assay [5] and in assay [6] was “inactive” each time. In addition, the Potency result in assay [8], in [16], in [17], in [9], in assay [10] and in assay [11] was “inactive” in each case. The Potency entry in assay [13], in assay [14] and in [15] was “inactive” throughout. Further, the compound was classed as inactive in assay [7].

`CC(C)c1c(C(=O)Nc2ccccc2)c(-c2ccccc2)c(-c2ccc(F)cc2)n1CC[C@@H](O)C[C@@H](O)CC(=O)O`: the Potency entry in assay [1], in [18], in assay [3], in [4], in assay [5] and in assay [6] was “inactive” each time. Moreover, the Potency result in assay [8], in [9], in assay [13], in [14] and in assay [15] was “inactive” each time. For the same compound, the result in [7] was inactive. The Potency in assay [10] was 11.7 µM (active) and 25.5 µM (active); in [11], 13.2 µM (active) and 32.1 µM (active).

With `Cc1cn([C@H]2C=C[C@@H](CO)O2)c(=O)[nH]c1=O`, the Potency result in [1], in assay [18], in [3], in assay [5], in assay [6] and in assay [8] was “inactive” throughout. Besides, the Potency result in [16], in assay [17], in [9], in assay [10], in assay [11] and in [13] was “inactive” each time. The Potency result in [14] and in [15] was “inactive” each time. In addition, in assay [7], the call was inactive.
